# Sampled rows, rich in hits. Any-hit rate of the full collection: about 19%.
# ELG1 DNA repair = ELG1-dependent DNA repair inhibition; HEK293T ELG1-luciferase reporter, luminescence, 16 h; DNA damage induced by 5-fluorouridine; hit rate 2.3% among 330,000; Potency, µM (highest dose often 46.1 µM), for the others: at the top dose activity change, negative = inhibition, actives largely listed as inhibitors; also: potency is read from the fitted curve at half-maximal effect; nearly all actives have a fitted effect of over 55% in size
#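 Reporter activity after DNA damage by 5-fluorouridine is monitored. Compound-treated cells incubate 16 hr at 37 °C, then ONE-Glo is added for 30 min before luminescence reading.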
# TDP1 block = TDP1 (human) enzyme inhibition | Q9NUW8 | recombinant TDP1, AlphaScreen DNA substrate cleavage | Potency, µM (series often up to 130 µM), without a hit: top-dose activity change, negative = inhibition, most hits filed as inhibitors | hit rate 0.28% among 350,000; also: potency is read from the fitted curve at half-maximal effect; nearly all actives have a fitted effect of over 40% in size
# Target sequence (Q9NUW8 whole entry, looked up): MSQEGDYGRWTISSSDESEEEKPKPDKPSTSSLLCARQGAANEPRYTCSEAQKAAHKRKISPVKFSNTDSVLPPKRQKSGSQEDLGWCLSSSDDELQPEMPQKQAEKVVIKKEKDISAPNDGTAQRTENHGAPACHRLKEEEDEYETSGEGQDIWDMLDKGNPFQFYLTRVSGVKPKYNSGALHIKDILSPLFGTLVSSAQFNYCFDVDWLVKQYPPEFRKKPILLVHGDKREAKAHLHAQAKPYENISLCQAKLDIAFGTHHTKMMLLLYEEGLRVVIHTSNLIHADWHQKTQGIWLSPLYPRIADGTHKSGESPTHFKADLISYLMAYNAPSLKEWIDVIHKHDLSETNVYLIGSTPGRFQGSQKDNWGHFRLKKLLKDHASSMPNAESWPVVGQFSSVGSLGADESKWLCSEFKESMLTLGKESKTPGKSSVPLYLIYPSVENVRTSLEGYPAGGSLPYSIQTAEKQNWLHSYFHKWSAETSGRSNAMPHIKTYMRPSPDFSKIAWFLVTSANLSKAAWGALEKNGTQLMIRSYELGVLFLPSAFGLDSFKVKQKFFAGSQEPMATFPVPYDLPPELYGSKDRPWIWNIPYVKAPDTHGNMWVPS
#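 Compounds were preincubated with Tdp1 (1 nM final) for 15 min at room temperature before substrate (15 nM final) started a 5 min reaction; beads (10 ug/ml final) were then added for 10 min before AlphaScreen detection.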
# TDP1 cell CPT = DT40-hTDP1 cell growth loss with CPT. chicken DT40 Tdp1-/-;hTDP1 cells + 20 nM CPT, ATP luminescence, 48 h. Potency, µM (top dose mostly 46.2 µM), without a hit: at the top dose activity change, negative = growth inhibition, most hits filed as inhibitors. hit rate 12% among 420,000. AID 686979; also: potency is read from the fitted curve at half-maximal effect; nearly all actives have a fitted effect of over 55% in size
#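 Chicken DT40 Tdp1-/- cells complemented with human TDP1, 400 cells/well, exposed to compounds plus 20 nM camptothecin for at least 48 h at 37 C; viability read as ATP content by CellTiter-Glo luminescence.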
# Giardia killer = kills Giardia lamblia. Giardia lamblia trophozoite viability. activity change, % at 7.66 µM, hits read low. hit rate 0.15% among 340,000; in the data active = activity change below about -80%; inconclusive = between about -30% and that limit;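 also: parasites exposed to compound for two days anaerobically before the ATP read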
#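 Viability, read as ATP luminescence: trophozoites at 100 cells/well, compound added, 48 hrs anaerobic at 37 deg C, then 15-30 min room-temperature development before reading.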
# IL1B secr inh = inflammasome signaling inhibition, IL-1 beta readout; THP-1 LPS/ATP IL-1B secretion, AlphaLISA, 16 h; stronger effect = lower value; activity change, % at 57.5 µM; hit rate 4.7% among 360,000; in the data active = activity change below about -50%; inconclusive = mostly about -30% to -49%
#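 THP-1 cells pretreated 1 hr with compounds (up to 57.5 uM final), then stimulated with LPS (250 ng/mL final) plus ATP (1.25 mM final); secreted IL-1B measured by AlphaLISA after 16 hr, decreased signal indicating inhibition.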
# DT40 TDP1 no CPT = qHTS for Inhibitors of human tyrosyl-DNA phosphodiesterase 1 (TDP1): qHTS in cells in absence of CPT | DT40 Tdp1-/- hTDP1 cells, no CPT, ATP luminescence, 48 h | Potency, µM (doses to about 46.2 µM), without a hit: at the top dose activity change, negative = growth inhibition, actives largely listed as inhibitors | hit rate 15% among 420,000 | AID 686978, 2013; also: potency is read from the fitted curve at half-maximal effect; nearly all actives have a fitted effect of over 55% in size
#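 Readout: luminescence from CellTiter-Glo after 30 min in the dark at RT. Cells: DT40 Tdp1-/- with stable hTDP1, 400/well. Exposure: compounds alone, ≥48 hr, 37 °C.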
# * = called active by the depositor; ? = inconclusive; . = no result shown; [ ] = another dose, or the depositor's remark. Unless noted, calls follow the shape of the dose curve; as a rule, active = well fitted curve in the direction sought with a large enough effect; inconclusive = small, poorly fitted or top-dose-only effect, or another doubt; inactive = no such curve, though single readings can be large; an effect the other way counts as inactive or inconclusive. % is scaled to controls: 0 for no effect and ±100 for the full control effect.
SMILES,ELG1 DNA repair,TDP1 block,TDP1 cell CPT,Giardia killer,IL1B secr inh,DT40 TDP1 no CPT
Cc1cccc(NC(=O)CSc2nccn2-c2cccc(Cl)c2)c1C,.,9%,21µM*,.,.,?
Cc1ccc(C(C)C)c(OCC(=O)Nc2ccc(-c3nc4ncccc4o3)cc2C)c1,.,-1%,-1%,.,.,-14%
Cc1cccc(N2N=C(C(=O)Nc3ccc(Cl)c(S(=O)(=O)N4CCOCC4)c3)CCC2=O)c1,?,1%,?,13,-9,?
C[C@@H]1CC=C[C@@H]2[C@H]1C(=O)N(Cc1ccccc1)[C@H]2c1ccccc1Br,?,-5%[56.1 µM],18µM*,-5,-16,16µM*
CCOc1cc(C2CC(=O)Nc3cc4c(cc32)OCCO4)ccc1O (centres undefined),.,2%,18µM*,.,.,?
O=C(CN1CCN(C(=O)C2COc3ccccc3O2)CC1)Nc1ccc(F)cc1 (centres undefined),-15%,-1%,8%,-9,22,-14%
CCN(c1ccccc1)S(=O)(=O)c1ccc(NC(=O)c2cc(=O)c3cc(C)ccc3o2)cc1,.,1%,-9%,.,.,-7%
CCc1ccc(S(=O)(=O)c2nnn3c2nc(NC(C)C)c2cc(Cl)ccc23)cc1,.,5%,?,.,.,?
CSCC[C@H](C=O)NC(=O)[C@H](CC(C)C)NC(=O)[C@H](CC(C)C)NC(C)=O,.,6%[56.1 µM],19µM*,.,.,15µM*
O=[N+]([O-])c1cccc(N(CC2CO2)S(=O)(=O)c2ccccc2)c1 (centres undefined),1%,1%,?,-14,-10,?
Cc1ccc(-c2cc(-c3ccco3)c3c(N)c(C(=O)NN)oc3n2)cc1,13µM*,4%,?,5,0,?
CCC1CN(C(=O)N2CCC(C(=O)NCCc3cc(OC)ccc3OC)CC2)c2ccccc2O1 (centres undefined),.,6%,16µM*,.,.,21µM*
CC(C)NC(=O)N(C)C[C@H]1Oc2ccc(NC(=O)CCC(F)(F)F)cc2C(=O)N([C@H](C)CO)C[C@@H]1C,12%,1%,10%,22,22,0%
CCc1ccc(NC(=O)CC2C(=O)N(c3cccc(C)c3)C(=O)N2Cc2ccc(F)cc2)cc1 (centres undefined),.,3%,?,.,.,-98%
CCc1ccccc1NC(=O)Cn1c(=O)n(-c2ccc(C)cc2)c(=O)c2c1c1cc(C)ccc1n2C,.,10%,-4%,.,.,-1%
COc1cccc(NC(=O)c2nnn(Cc3ccc(OC)c(Br)c3)c2N)c1,.,8%,0%,.,.,-55%
CCOCCCNCc1ccc(OC)cc1,0%,-8%,-27%,12,-16,-9%
CCOC(=O)CN(C)C(=O)c1cnn(-c2ncc3c(n2)-c2ccccc2CCC3)c1C,.,.,4%[9.04 µM],.,.,?
COc1ccc2cc(C(C)C(=O)N3CCC(C)CC3)ccc2c1 (centres undefined),-13%,9%,16µM*,1,?,?
CCCCCCN1C[C@H](n2cc(-c3ccc(F)cc3)nn2)[C@@H](O)C[C@@H]1c1ccc(C)cc1,.,.,13µM*,.,15,13µM*
COc1ccc(NC(=O)CN2C(=O)COc3ccc(S(=O)(=O)N4CCCCC4)cc32)c(OC)c1,-8%,5%,15µM*,-16,-54*,?
C[C@@H]1CN([C@H](C)CO)C(=O)CCCn2cc(nn2)CO[C@H]1CN(C)S(=O)(=O)c1ccc(C#N)cc1,.,.,-8%,.,7,-16%
Cc1ccc(C)c(N2CCN(CC(=O)Nc3ccc4[nH]c(=O)[nH]c4c3)CC2)c1,0%,-3%,-23%,-11,-5,?
Cc1c(C(=O)N2CCC(C)CC2)c(S(=O)(=O)NCc2ccc(Br)cc2)c(C)n1C,.,-1%,-34%,.,.,?
N=C1SCC(=O)N1c1ncc(Cc2ccccc2Cl)s1,?,9%,?,3,-102*,?
SMILES,ELG1 DNA repair,TDP1 block,TDP1 cell CPT,Giardia killer,IL1B secr inh,DT40 TDP1 no CPT
Nc1nc(=S)c2[nH]c(=S)[nH]c2[nH]1,.,.,-14%,-7,5,-27%
COc1ccccc1-c1nc(C#N)c(N2CC(C)CC(C)C2)o1 (centres undefined),20%,4%,?,3,-6,18µM*
COc1ccc(-n2c(SCC(=O)N(C)C3CCS(=O)(=O)C3)nc3ccc(O)cc3c2=O)cc1OC (centres undefined),0%,0%,19%,-4,-2,-16%
COc1ccccc1NS(=O)(=O)c1ccc2oc(SCC(C)=O)nc2c1,-20%,6%,-6%,-2,16,?
CCN(c1ccccc1)S(=O)(=O)c1cc(C(=O)NCC(c2ccco2)N2CCCCC2)ccc1C (centres undefined),0%,0%,?,29,-79*,?
Cc1ccc(-n2c3c(c(=O)[nH]c2=O)C(NC(=O)c2ccccc2C)(C(F)(F)F)C(=O)N3)cc1 (centres undefined),.,0%,13µM*,.,.,23µM*
N#CCC(=O)N/N=C\c1cc(Br)ccc1OC/C=C/c1ccccc1,?,2%,15µM*,-25,-21,26µM*
O=C(c1ccc(N2CCN(C(=O)c3ccc(F)c(F)c3)CC2)cc1)c1cccc(F)c1,3%,7%,23µM*,17,-21,13µM*
COc1ccc(Br)c(C(=O)Nc2cc3c(cc2N2CCCC2)n(C)c(=O)c(=O)n3C)c1,.,8%,16µM*,.,.,21µM*
CN1CCC(N(C)C(=O)c2ccc(Cl)c(S(=O)(=O)N3CCc4ccccc43)c2)CC1,0%,1%,?,13,-50*,?
O=C(NCCOc1ccccc1)C1CCC(=O)N(CCN2CCOCC2)C1 (centres undefined),8%,5%,11%,-2,3,16%
O=C(NCc1cccnc1)C1CC(c2ccc(Cl)c(Cl)c2)=NO1 (centres undefined),-14%,.,?,-27,34,21µM*
N#CCCN(C(=O)COC(=O)COc1ccccc1Cc1ccccc1)c1ccccc1,?,0%,-29%,2,-7,-15%
CCOC(=O)C(=O)C1=CN(Cc2ccccc2)C=C(C#N)C1,1%,3%,0%,-8,0,-4%
COc1cccc(/C=C(\C)C(=O)c2c(C)cc(C)[nH]c2=O)c1OC,-3%,.,3%,-11,-2,11%
O=C(Nc1ncc(Cc2cccc(Cl)c2Cl)s1)c1ccc([N+](=O)[O-])cc1,-17%,8%,13µM*,11,3,16µM*
COc1ccccc1Oc1cn[nH]c1-c1ccc(O)cc1O,14%,.,-25%,5,17,21µM*
CCOc1cc2c(cc1OCC)C(CC(=O)O)N(C(=O)Nc1ccccc1C(F)(F)F)CC2 (centres undefined),.,-1%,?,.,.,?
CCN(CC)CC(=O)N1c2ccccc2Sc2ccccc21,-3%,.,?,-1,-6,-20%
CCOC(=O)c1csc(NC(=O)CC2CCCC2)n1,9%,1%,-11%,19,27,-15%
O=C1NC[C@H](CCCCN2C[C@H](Cc3ccccc3)N(CC3CCCCC3)C(=O)C2=O)N(CCc2ccccc2)C1=O,.,.,-29%,.,-51*,?
CC1CC(C)CN(CCCNS(=O)(=O)c2cc(Br)cc3c2N(C(=O)C2CC2)CC3)C1 (centres undefined),-5%,1%,8%,11,-13,-11%
O=C1/C(=C/c2ccc(C(=O)O)cc2)CCC/C1=C\c1ccc(C(=O)O)cc1,1%,0%,-3%,1,-4,-14%

# Screening results as filed in PubChem BioAssay.
